A short description of this assay: viability of BHK-21 cells – cell-based, secondary screen, cytotoxicity control for flavivirus guanylyltransferase probe project (AID 624078). Conditions: BHK-21 cell viability cytotoxicity; series mostly up to 100 µM.

Entries with a potency or affinity are not part of this list. Active and inactive are the calls of the source. How the calls were made is not given here.

For the molecule `Cn1c(=O)c2[nH]c(-c3ccccc3)c(O)c2n(C)c1=O`, the result was inactive.

Source of the values: PubChem BioAssay AID624078 (Southern Research Specialized Biocontainment Screening …, 2012).
